phage Ecoli inh – E. coli growth loss with phage present; AID 651602; 360,000 compounds, 0.26% hits; inhibition, % at 11.9 µM; growth absorbance; in the data active means inhibition above about 11%
E coli growth-1 – bacterial growth inhibition, counter-screen for AddAB inhibitors; 330,000 compounds, 0.27% hits; inhibition, % at 11.9 µM; E. coli V3065 growth, OD600 absorbance, 18 h;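 active means inhibition above the campaign's mean inhibition across all tested compounds plus 3 SD, cut at about 9.9% in these data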;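 further: uninfected addAB+ strain grown without phage in ampicillin broth; 0% = DMSO wells and 100% = ciprofloxacin 0.95 µg/ml wells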
AddAB inh – less growth of phage-infected E. coli with AddAB. E. coli expressing H. pylori AddAB, absorbance growth. inhibition, % at 11.9 µM. 330,000 compounds, 0.29% hits; in the data active means inhibition above about 12%;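 further: 0% = vehicle wells of infected cells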
Tat transport – inhibitors of E. coli Tat protein transport; E. coli MC4100 TorA-mCherry Tat export, fluorescence; inhibition, % at 10 µM; 340,000 compounds, 0.036% hits;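 active means mean replicate inhibition at least 50% and at least half of replicates individually reaching 50%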;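 further: exported cargo escapes ClpAP degradation while cytoplasmic cargo is degraded and loses fluorescence; 0% = median of neutral control wells and 100% = median of NaSCN control wells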
E coli growth-2 – E. coli growth inhibition; Escherichia coli growth, OD600, 23 h; stronger effect = lower value; OD600 absorbance (no concentration beside the values); 330,000 compounds, 0.21% hits; AID 1053175;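 active means OD600 absorbance below the run mean of sample wells minus 3.6 SD, in any replicate, cut at about 0.56 in these data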
RecBCD conf – confirmation: growth loss of phage-infected RecBCD+ E. coli (RecBCD inhibitor screen); E. coli V66 + T4 2- phage, growth OD; 890 compounds, 45% hits; shares compounds with phage Ecoli inh; AID 651982; inhibition, % at 11.9 µM;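 active means mean inhibition over triplicates exceeding the hit threshold derived in the original primary screen, cut at about 11% in these data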
Ecoli viability – counter-screen for RecBCD inhibitors: inhibitors of bacterial viability. shares compounds with phage Ecoli inh. E. coli viability, absorbance (OD) growth. inhibition, % at 11.9 µM. 890 compounds, 29% hits; in the data active means inhibition above about 20%;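 further: E. coli strain V66 grown with compound alone and no phage infection; 0% = bacteria with DMSO vehicle only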
AddAB phage OD – growth loss of phage-infected AddAB E. coli, RecBCD counter-screen. inhibition, % at 11.9 µM. E. coli expressing H. pylori AddAB + T4 phage, OD growth; gene 2 mutant T4, recBCD-deleted host. 890 compounds, 45% hits. AID 651984. shares compounds with phage Ecoli inh;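 active means mean inhibition above the solvent-only control wells' mean plus 3 SD, cut at about 22% in these data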;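 further: higher means less bacterial growth from phage killing when AddAB is blocked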
* hit, by the source's call. Sampled rows, rich in hits. Any-hit rate of the full collection: about 0.5%.

Results for N#C[C@]1(S(=O)(=O)c2ccccc2)CC2ON=C(c3cccc(Br)c3)C2C1 (stereo partly drawn) ?
E coli growth-2: 0.71

How did CCCC1CCCO[C@@](C(=O)NCc2cc(C)n(C)n2)(C(F)(F)F)C1 (stereo partly drawn) do in these assays?
E coli growth-2: 0.692

Results for NC(=S)NN=Cc1nccc2c(C(F)(F)C(F)(F)C(F)(F)F)cccc12 ?
phage Ecoli inh: 14.6*; RecBCD conf: 2.8; Ecoli viability: 2.6; AddAB phage OD: 20.4

Results for CN(C)C(=O)N1CCC(C(=O)NCc2ccc(F)cc2)CC1 ?
phage Ecoli inh: 46.2*; E coli growth-1: -1.2; AddAB inh: 1.4; Tat transport: -7.0; E coli growth-2: 0.728; RecBCD conf: -3.2; Ecoli viability: -2.2; AddAB phage OD: -2.4

Results for Cc1cc(O)c(Sc2ncn[nH]2)cc1NS(=O)(=O)c1ccc(Cl)cc1 ?
phage Ecoli inh: 3.3; E coli growth-1: -0.7; AddAB inh: 0.5; Tat transport: 6.1; E coli growth-2: 0.686

Results for Cc1ccc(C(=O)Cn2c(=N)n(N)c3ccccc32)cc1 ?
phage Ecoli inh: 81.6*; E coli growth-1: 0.3; AddAB inh: 3.5; Tat transport: -4.1; E coli growth-2: 0.694; RecBCD conf: 0.3; Ecoli viability: -0.3; AddAB phage OD: -3.6

What do the screens show for `Cc1ccc(S(=O)(=O)N(CC(=O)NN=Cc2cccc(C)c2)c2cccc3cccnc23)cc1`?
E coli growth-2: 0.72

What do the screens show for `COC(=O)C(NC(=O)OC1C(=O)c2cc(Br)ccc2OC1c1cccc(OC)c1)C(C)C` (stereo not drawn)?
E coli growth-2: 0.713

How did Nc1nc(N)c2cc(Sc3ccc(Cl)cc3)ccc2n1 do in these assays?
phage Ecoli inh: 101.0*; RecBCD conf: 102.1*; Ecoli viability: 104.1*; AddAB phage OD: 102.7*

What do the screens show for `CCOC(=O)C(CC)C(C)=NNC(=O)CCC(=O)Nc1ccc(Cl)cc1Cl` (stereo not drawn)?
E coli growth-2: 0.706

How did O=S(=O)(Nc1ncccn1)c1ccc(NC(=S)Nc2ccccc2Cl)cc1 do in these assays?
phage Ecoli inh: 11.2*; E coli growth-1: 3.4; AddAB inh: 6.9; Tat transport: -10.2; RecBCD conf: -0.5; Ecoli viability: -1.5; AddAB phage OD: 6.3

What do the screens show for `NC(=NOC(=O)Nc1ccc(Cl)cc1)c1ncc(C(F)(F)F)cc1Cl`?
E coli growth-2: 0.62

How did CC(O)Cc1cn(CC(=O)NCCCCCCCCCCC(=O)N2CCNCC2)nn1 (stereo not drawn) do in these assays?
E coli growth-2: 0.682

Results for Oc1ccc(C=NNC(=S)Nc2cccnc2)nc1 ?
phage Ecoli inh: 21.3*; Tat transport: 1.3; RecBCD conf: 18.7*; Ecoli viability: 21.4*; AddAB phage OD: 36.2*

How did CN(C)CCNc1cccc2sc3ccc(O)cc3c(=O)c12 do in these assays?
phage Ecoli inh: 13.4*; RecBCD conf: -2.5; Ecoli viability: -2.9; AddAB phage OD: 3.4

What do the screens show for `Fc1ccc(CNC(=S)Nc2ccc(Cl)cc2)cc1`?
phage Ecoli inh: 11.6*; E coli growth-1: 7.8; AddAB inh: 8.4; Tat transport: -2.5; E coli growth-2: 0.632; RecBCD conf: 5.2; Ecoli viability: 7.0; AddAB phage OD: 7.3

Results for CC(=O)c1ccc(NC(=O)c2ccc([N+](=O)[O-])o2)cc1 ?
phage Ecoli inh: 16.8*; Tat transport: 1.0; E coli growth-2: 0.474*; RecBCD conf: 11.3*; Ecoli viability: 13.7; AddAB phage OD: 65.7*

What do the screens show for `Cc1cc(C)cc(N=C2NC(=O)/C(=C/c3cccs3)S2)c1`?
phage Ecoli inh: 2.6; E coli growth-1: -3.9; AddAB inh: 0.3; Tat transport: 5.6; E coli growth-2: 0.692

How did O=C(C1=C(c2ccccc2)C(=O)c2ccccc2C1=O)c1ccccc1 do in these assays?
phage Ecoli inh: 11.1*; Tat transport: 0.3; E coli growth-2: 0.662; RecBCD conf: -4.2; Ecoli viability: -3.3; AddAB phage OD: 4.5
